Measurements taken from PubChem BioAssay (NCATS).
Records with an inconclusive call do not appear. A number with no mark means an inactive call. Calls follow the shape of the dose curve; as a rule, active = well fitted inhibition curve with a large enough effect; inconclusive = small, poorly fitted or top-dose-only effect; inactive = no such curve, though single readings can be large or run the other way.

molecular target: Rap guanine nucleotide exchange factor 3 (Homo sapiens) (UniProt O95398); test: Counterscreen qHTS for antagonist of cAMP-regulated guanine nucleotide exchange factor 3 (EPAC1) (AID 1645888); conditions: Rap1B-BODIPY-GDP nucleotide exchange, fluorescence; series mostly up to 154 µM; activity change, negative = inhibition: at the top concentration;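 also: fluorescence loss as bound BODIPY-GDP is released from Rap1B; % of control where 0% means no effect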
Outline: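 Rap1B–BODIPY-GDP (250 nM) with 50 uM GDP; compounds pin-transferred to 9.74 nM–152 uM final (activator) or from 7.32 nM upwards (inhibitor). Fluorescence Ex/Em 480/540 nm read at 5 and 30 min, then after adding cAMP or buffer, at room temperature.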

Rap guanine nucleotide exchange factor 3 (Homo sapiens), sequence (O95398 whole entry, looked up): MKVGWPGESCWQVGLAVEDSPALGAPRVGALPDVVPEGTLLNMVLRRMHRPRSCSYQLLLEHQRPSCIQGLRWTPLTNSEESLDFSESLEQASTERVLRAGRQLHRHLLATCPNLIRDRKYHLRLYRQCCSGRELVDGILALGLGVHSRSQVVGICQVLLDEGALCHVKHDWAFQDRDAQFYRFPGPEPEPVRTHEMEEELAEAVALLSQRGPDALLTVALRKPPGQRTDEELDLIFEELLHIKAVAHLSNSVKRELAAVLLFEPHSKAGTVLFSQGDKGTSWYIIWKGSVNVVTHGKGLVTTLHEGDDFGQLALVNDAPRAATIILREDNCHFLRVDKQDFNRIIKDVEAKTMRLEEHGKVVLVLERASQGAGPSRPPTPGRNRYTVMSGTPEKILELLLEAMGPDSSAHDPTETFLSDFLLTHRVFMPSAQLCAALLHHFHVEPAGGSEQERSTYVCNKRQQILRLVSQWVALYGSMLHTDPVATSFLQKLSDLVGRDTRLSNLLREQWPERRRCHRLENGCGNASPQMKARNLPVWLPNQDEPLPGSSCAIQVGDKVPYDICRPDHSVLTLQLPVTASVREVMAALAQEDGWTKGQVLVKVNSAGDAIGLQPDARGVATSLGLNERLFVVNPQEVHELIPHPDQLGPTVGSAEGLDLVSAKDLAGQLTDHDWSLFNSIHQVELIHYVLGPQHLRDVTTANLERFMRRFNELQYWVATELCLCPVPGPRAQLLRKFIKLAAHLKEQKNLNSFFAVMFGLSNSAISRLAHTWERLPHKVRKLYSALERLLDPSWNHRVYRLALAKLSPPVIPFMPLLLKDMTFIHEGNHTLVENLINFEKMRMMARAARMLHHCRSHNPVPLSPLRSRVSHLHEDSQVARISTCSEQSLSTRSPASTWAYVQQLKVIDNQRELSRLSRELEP

| Structure (SMILES) | activity change, negative = inhibition |
| --- | --- |
| O=C(c1ccccc1)N1CCN(CCc2ccccn2)CC1 | 65% |
| Cc1ccnc(NS(=O)(=O)c2ccc(NC(=O)Cc3c(F)cccc3Cl)cc2)n1 | 14% |
| CN1N=C(C(C)(C)C)CC1=O | 1.06% |
| COc1cc(/C=C2\SC(=S)N(NS(=O)(=O)c3ccc(C)cc3)C2=O)ccc1O | -2.35% [at 30.8 µM] |
| CCOc1ccc(/C(C)=N/NC(=O)C(OC)c2ccccc2)cc1 (stereo not given) | 12.1% |
| O=C(/C=C/c1ccc(Cl)cc1)Nc1nccs1 | -6.03% [at 30.8 µM] |
| Cc1ccc(Cl)cc1NC(=O)c1ccccc1OCC(=O)Nc1ccc(Cl)cc1 | -9.99% [at 30.8 µM] |
| CCNC(=O)COc1ccc(/C=C2\COc3ccccc3C2=O)cc1OC | 0.373% [at 30.8 µM] |
| CCOC(=O)c1c(C)nc2sc(C(N)=O)c(N)c2c1-c1ccccc1 | -13.8% [at 30.8 µM] |
| O=C(O)c1ccccc1NS(=O)(=O)c1ccc(N/N=C/c2ccc(O)c(O)c2)c([N+](=O)[O-])c1 | -1.88% [at 30.8 µM] |
| Cc1ccc(NC(=O)c2ccc(Cl)c(S(=O)(=O)N3CCc4ccccc43)c2)nc1 | -6.73% |
| COc1ccc(-c2onc3ccc(C(C)=O)cc23)cc1 | 97.5% |
| COC(=O)c1cc2sccc2n1Cc1c(C)cc(C)cc1C | 54.8% |
| CCOc1ccc(N2CC(c3nc4ccccc4n3Cc3cccc(Cl)c3)CC2=O)cc1 (stereo not given) | 26.1% |
| Cc1cc(-c2ccc(Br)s2)nc(-n2cccc2)n1 | -7.16% |
| O=C(Nc1cccc(Cl)c1)N(Cc1nc2ccccc2c(=O)[nH]1)Cc1cccs1 | 2.45% [at 30.8 µM] |
| C/C(=N\N1C(=O)c2ccccc2NC1c1ccco1)c1ccccc1O (stereo not given) | 11.4% |
| CCc1nnc(NS(=O)(=O)c2ccc(Nc3ccc([N+](=O)[O-])c4nonc34)cc2)s1 | -22% |
| CCOC(=O)c1ccccc1-c1csc(NS(=O)(=O)c2ccc(Cl)cc2)n1 | -28.7% [at 30.8 µM] |
| CC(OC(=O)CCN1C(=O)C2CC=CCC2C1=O)C(=O)Nc1cccc(C#N)c1 (stereo not given) | -8.99% [at 30.8 µM] |

| Structure (SMILES) | activity change, negative = inhibition |
| --- | --- |
| CC(C)c1ccc(NS(=O)(=O)c2cn(C)c(=O)n(C)c2=O)cc1 | 26% |
| CN(C)c1nc(Oc2ccc(=O)[nH]n2)nc(N2CCOCC2)n1 | 15.8% |
| Cc1ccc(NC(=O)c2ccc(Cl)cc2Cl)c(C(=O)c2ccccc2)c1 | 27.1% |
| CC(C)(CNC(=O)Cc1ccc(NS(=O)(=O)c2cccc(C(F)(F)F)c2)cc1)N1CCOCC1 | 10.3% [at 30.8 µM] |
| C#CCOCCOCCOCCNc1nc(N2CCN(C(=O)[C@H](Cc3cc4ccccc4[nH]3)n3cc([C@@H](N)Cc4ccc(O)cc4)nn3)CC2)nc(N2CCN(C(=O)[C@H](Cc3cc4ccccc4[nH]3)n3cc([C@@H](N)CC(C)C)nn3)CC2)n1 | -28.3% [at 30.8 µM] |
| O=c1[nH]c([N+](=O)[O-])nn1C(c1ccccc1)c1ccccc1 | -15.1% |
| COc1cc(CNn2cnnc2)ccc1OCC(=O)NC(C)(C)C | 44.3% |
| CC(=O)Nc1ccc(NS(=O)(=O)c2cn(C)c(=O)n(C)c2=O)cc1 | 9.16% [at 30.8 µM] |
| CCc1noc(C)c1C(=O)N1CCCSC1=Nc1ccccc1C(C)C | -9.67% |
| COc1cccc(C(=O)C2=NN(C(C)=O)CC2c2ccco2)c1 (stereo not given) | 25.6% |
| COC(=O)c1c(SC)nc2ccccc2c1OCc1ccc(Br)cc1 | 26.1% |
| CC(=Cc1ccccc1)C=C1SC(=S)N(CCCC(=O)Nc2ccc(C(=O)O)c(O)c2)C1=O | 16.2% |
| CC(C)CC1C(=O)N(Cc2cn(CCC3OCCO3)nn2)CCS(=O)(=O)N1Cc1ccc(-c2ccc(F)cc2)cc1 (stereo not given) | -16% [at 30.8 µM] |
| CCc1cc2c(-c3ccccc3)cc(=O)oc2cc1OCC(=O)NCC1CCC(C(=O)O)CC1 (stereo not given) | -31.3% |
| Cc1ccc(N2C(=O)c3ccccc3C2C(=O)c2ccc(O)cc2O)cc1 (stereo not given) | 6.92% |
| CCc1ccc(NC(=O)CSc2nnc(Cc3cccn3C)n2-c2ccc(OC)cc2)cc1 | -10.1% [at 30.8 µM] |
| CCc1ccc2c(c1)C(NC(C)=O)C(=O)N2CCN1CCOCC1 (stereo not given) | 23.1% |
| NC(=O)COC(=O)c1ccc(Cl)c(S(=O)(=O)N(Cc2ccccc2)c2ccc(Cl)cc2)c1 | -4.28% [at 30.8 µM] |
| COc1ccc(-c2nn(-c3ccccc3)cc2/C=N/n2cnnc2)cc1OC | 19.4% |
| C=CCOc1ccc(/C=C2\SC(=S)N(C(C(=O)O)c3ccccc3)C2=O)cc1 (stereo not given) | -23.9% [at 30.8 µM] |
